# Reference: paper PMC7862700, “An all-to-all approach to the identification of sequence-specific readers for epigenetic DNA modifications on cytosine”
# How the values were obtained:
# Experiment in all cases: DAPPL (digital affinity profiling via proximity ligation, sequencing); 10 mM Tris-HCl pH 7.5, 50 mM NaCl, 1 mM DTT, 4% glycerol, room temperature, 30 min; GST-TFs on glutathione beads, 16-mer random dsDNA library, 0.1% formaldehyde crosslink after washing; high values mean tight binding
# Conditions in all cases: protein: recombinant; tags: N-terminal GST; dsDNA, one strand shown
# GABPA = molecular target: T1, GABPA (Homo sapiens, UniProt Q06546 1-454)
# T1 sequence: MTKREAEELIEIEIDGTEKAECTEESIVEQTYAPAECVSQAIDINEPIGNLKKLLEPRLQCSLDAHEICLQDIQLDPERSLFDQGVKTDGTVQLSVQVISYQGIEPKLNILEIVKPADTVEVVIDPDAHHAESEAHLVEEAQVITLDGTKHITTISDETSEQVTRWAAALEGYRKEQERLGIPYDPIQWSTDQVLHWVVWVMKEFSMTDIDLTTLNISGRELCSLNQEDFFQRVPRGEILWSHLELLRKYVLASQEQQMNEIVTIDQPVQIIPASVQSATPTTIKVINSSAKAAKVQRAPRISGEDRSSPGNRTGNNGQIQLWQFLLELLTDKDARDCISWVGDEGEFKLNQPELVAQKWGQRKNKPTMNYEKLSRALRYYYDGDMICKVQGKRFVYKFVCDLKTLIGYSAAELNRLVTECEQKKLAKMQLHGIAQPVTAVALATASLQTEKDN
# Outline: (§1)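 Human transcription factors fused to GST were expressed in yeast, captured on glutathione beads, given DNA barcodes and pooled with a GST-only negative control. Pools were incubated with 200 nmole of a 16-mer random double-stranded DNA library in Tris/NaCl/DTT/glycerol buffer at room temperature for 30 min. They were then washed, crosslinked with 0.1% formaldehyde, proximity-ligated (BsaI/T4 ligase, 1 h, 37 °C), PCR-amplified and sequenced on an Illumina NextSeq500. Binding signal is each 6-mer's read frequency for a factor divided by its frequency for the GST control.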
# EHF = molecular target: T2, EHF (Homo sapiens, UniProt Q9NZC4 1-300)
# T2 sequence: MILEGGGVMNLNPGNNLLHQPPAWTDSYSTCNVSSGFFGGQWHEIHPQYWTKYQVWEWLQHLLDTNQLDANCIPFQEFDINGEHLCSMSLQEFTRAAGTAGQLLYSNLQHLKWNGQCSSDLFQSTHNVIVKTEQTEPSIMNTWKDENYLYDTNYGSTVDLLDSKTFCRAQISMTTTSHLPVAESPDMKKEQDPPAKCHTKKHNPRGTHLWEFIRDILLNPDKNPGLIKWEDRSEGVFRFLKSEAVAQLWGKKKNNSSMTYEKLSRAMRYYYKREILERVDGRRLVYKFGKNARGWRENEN
# Outline: as §1
# ELK3 = molecular target: T3, ELK3 (Homo sapiens, UniProt P41970 1-407)
# T3 sequence: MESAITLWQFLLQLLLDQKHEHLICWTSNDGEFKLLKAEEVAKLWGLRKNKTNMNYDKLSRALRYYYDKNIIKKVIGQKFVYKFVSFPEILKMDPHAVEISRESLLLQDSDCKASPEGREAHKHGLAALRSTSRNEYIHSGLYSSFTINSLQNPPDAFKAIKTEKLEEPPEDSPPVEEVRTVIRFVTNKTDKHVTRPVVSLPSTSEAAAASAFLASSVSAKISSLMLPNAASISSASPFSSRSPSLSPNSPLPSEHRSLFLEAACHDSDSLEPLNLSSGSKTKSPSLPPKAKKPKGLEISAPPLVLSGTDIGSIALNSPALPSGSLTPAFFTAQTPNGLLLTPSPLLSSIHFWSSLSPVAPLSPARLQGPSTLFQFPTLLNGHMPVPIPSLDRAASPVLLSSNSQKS
# Outline: as §1
# ETV5 = ETV5 (Homo sapiens, UniProt P41161 1-510)
# Outline: as §1
# ELF3 = molecular target: T4, ELF3 (Homo sapiens, UniProt P78545 1-371)
# T4 sequence: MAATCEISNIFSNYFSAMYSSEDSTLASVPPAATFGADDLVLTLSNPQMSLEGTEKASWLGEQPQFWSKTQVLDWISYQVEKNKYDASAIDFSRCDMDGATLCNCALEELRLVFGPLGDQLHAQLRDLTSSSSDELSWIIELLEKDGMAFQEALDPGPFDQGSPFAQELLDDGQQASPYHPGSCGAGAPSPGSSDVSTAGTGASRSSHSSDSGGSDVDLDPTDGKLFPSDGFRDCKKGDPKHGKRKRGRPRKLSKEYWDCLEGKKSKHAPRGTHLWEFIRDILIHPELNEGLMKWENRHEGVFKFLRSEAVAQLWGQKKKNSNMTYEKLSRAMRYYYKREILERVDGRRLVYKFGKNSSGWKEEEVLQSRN
# Outline: as §1
# ETV1 = ETV1 (Homo sapiens, UniProt P50549 1-477)
# Outline: as §1
# ERF = molecular target: T5, ERF (Homo sapiens, UniProt P50548 1-548)
# T5 sequence: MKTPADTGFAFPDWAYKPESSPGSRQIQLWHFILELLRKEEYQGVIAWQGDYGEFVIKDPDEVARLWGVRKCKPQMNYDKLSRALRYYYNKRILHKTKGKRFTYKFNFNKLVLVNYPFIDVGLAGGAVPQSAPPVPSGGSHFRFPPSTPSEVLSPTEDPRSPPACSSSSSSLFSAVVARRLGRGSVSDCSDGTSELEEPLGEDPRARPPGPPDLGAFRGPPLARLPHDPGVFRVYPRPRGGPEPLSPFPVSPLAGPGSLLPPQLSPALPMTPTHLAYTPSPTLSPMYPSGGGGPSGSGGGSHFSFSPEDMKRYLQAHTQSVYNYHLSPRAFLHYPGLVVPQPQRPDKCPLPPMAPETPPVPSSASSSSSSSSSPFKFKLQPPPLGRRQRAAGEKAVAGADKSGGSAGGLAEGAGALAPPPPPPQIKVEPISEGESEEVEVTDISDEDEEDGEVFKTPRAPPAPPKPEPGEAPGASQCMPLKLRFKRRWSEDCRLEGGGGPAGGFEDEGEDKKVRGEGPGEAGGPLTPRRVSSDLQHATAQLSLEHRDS
# Outline: as §1
# ETS2 = molecular target: T6, ETS2 (Homo sapiens, UniProt P15036 1-469)
# T6 sequence: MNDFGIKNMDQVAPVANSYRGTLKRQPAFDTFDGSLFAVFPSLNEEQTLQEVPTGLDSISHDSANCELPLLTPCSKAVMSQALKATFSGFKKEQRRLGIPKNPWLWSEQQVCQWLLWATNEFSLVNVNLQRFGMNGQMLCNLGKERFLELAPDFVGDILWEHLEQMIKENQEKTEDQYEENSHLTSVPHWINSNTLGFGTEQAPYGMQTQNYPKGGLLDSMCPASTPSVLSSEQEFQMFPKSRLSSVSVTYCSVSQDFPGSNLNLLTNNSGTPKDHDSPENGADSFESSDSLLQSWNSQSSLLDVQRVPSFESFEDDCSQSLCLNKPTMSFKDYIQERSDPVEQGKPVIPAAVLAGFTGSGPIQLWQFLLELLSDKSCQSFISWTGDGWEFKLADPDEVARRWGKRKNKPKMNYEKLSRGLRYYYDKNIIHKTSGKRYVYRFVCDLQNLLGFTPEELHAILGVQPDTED
# Outline: as §1
# ETV3 = molecular target: T7, ETV3 (Homo sapiens, UniProt P41162-2 1-143)
# T7 sequence: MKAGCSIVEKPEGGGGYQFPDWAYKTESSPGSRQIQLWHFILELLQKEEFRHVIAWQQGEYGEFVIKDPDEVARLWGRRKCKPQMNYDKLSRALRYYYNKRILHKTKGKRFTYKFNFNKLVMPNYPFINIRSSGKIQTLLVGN
# Outline: as §1
# ETV6 = ETV6 (Homo sapiens, UniProt P41212 1-452)
# Outline: as §1
# ETV1, sequence (P50549 whole entry): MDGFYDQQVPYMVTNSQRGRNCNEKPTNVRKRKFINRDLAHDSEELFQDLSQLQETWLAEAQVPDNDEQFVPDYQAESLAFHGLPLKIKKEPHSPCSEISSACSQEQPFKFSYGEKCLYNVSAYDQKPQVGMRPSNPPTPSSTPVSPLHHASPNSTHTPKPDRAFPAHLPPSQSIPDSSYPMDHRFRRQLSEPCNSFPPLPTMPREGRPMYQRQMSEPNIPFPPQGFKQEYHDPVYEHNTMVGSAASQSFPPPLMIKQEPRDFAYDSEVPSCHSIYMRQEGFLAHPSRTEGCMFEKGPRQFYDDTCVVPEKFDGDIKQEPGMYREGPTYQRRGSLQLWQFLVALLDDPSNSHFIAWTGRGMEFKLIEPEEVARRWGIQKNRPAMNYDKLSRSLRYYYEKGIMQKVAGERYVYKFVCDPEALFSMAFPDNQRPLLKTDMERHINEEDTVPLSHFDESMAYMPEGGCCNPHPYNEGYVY
# ETV6, sequence (P41212 whole entry): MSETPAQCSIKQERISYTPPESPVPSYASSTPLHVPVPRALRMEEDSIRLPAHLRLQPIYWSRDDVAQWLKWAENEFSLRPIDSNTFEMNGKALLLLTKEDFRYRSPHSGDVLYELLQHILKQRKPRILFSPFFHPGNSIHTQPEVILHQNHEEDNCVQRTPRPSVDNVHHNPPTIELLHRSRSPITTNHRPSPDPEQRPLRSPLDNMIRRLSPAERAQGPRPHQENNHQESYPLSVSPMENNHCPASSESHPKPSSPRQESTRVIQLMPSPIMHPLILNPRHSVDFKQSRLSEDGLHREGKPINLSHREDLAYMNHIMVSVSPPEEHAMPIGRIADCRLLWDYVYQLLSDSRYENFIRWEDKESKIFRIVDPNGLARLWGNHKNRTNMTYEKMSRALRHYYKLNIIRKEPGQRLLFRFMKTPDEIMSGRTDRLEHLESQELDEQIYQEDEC
# ETV5, sequence (P41161 whole entry): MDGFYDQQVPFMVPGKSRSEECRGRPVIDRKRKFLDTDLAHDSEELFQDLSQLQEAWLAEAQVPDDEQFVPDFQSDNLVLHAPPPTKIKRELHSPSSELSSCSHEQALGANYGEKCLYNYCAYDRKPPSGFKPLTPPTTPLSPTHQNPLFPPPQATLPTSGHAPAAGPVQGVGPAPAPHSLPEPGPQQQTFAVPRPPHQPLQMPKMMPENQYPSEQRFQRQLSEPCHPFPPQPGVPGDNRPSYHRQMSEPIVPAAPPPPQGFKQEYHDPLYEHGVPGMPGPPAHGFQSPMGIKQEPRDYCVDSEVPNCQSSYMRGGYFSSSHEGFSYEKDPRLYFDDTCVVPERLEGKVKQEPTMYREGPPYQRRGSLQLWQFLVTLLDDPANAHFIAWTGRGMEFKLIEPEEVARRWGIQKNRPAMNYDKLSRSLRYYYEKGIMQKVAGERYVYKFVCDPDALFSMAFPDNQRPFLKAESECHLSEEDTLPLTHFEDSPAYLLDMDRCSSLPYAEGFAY
sequence,measurement,setting,value
AGTAAA,binding signal,GABPA,"1.02 fold enrichment (6-mer frequency, TF over GST control)"
same,binding signal,EHF,"1.03 fold enrichment (6-mer frequency, TF over GST control)"
same,binding signal,ELK3,"1.06 fold enrichment (6-mer frequency, TF over GST control)"
same,binding signal,ETV5,"1.05 fold enrichment (6-mer frequency, TF over GST control)"
same,binding signal,ELF3,"1.08 fold enrichment (6-mer frequency, TF over GST control)"
same,binding signal,ETV1,"1.04 fold enrichment (6-mer frequency, TF over GST control)"
same,binding signal,ERF,"1.01 fold enrichment (6-mer frequency, TF over GST control)"
same,binding signal,ETS2,"1.02 fold enrichment (6-mer frequency, TF over GST control)"
same,binding signal,ETV3,"1.03 fold enrichment (6-mer frequency, TF over GST control)"
same,binding signal,ETV6,"1.11 fold enrichment (6-mer frequency, TF over GST control)"
